Results from PubChem BioAssay (NCATS).
Where “and” joins values, the source holds several entries; their conditions need not be identical. Equal values may be shown once. Results filed as inconclusive are left out. Values without a mark were called inactive. Calls of active or inactive are those of the source. The call rests on the fitted dose curve; in most records, active means well fitted inhibition curve with a large enough effect in the signal ratio, with a control signal flat (not every such curve was filed as active); inconclusive means small, poorly fitted or top-dose-only effect, or effect the other way, or a change in a side signal; inactive means no such curve, though single readings can be large or run the other way; the % refers to the signal ratio.

Target: Retinoic acid receptor RXR-alpha (Homo sapiens) (UniProt P19793)
Sequence (P19793 whole entry, looked up): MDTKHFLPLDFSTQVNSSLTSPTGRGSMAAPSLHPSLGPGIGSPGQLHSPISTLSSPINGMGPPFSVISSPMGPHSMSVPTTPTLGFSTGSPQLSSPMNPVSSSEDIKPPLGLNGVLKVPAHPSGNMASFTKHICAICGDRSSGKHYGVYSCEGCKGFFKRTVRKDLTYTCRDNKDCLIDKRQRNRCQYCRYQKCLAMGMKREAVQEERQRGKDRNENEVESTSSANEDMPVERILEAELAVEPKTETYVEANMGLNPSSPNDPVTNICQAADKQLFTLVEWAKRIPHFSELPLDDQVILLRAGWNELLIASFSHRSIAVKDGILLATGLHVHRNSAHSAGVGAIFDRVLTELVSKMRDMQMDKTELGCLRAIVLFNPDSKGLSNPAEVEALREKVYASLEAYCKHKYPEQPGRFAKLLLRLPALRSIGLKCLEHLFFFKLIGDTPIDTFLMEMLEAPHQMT
Test: qHTS assay for small molecule antagonists of retinoid X receptor alpha signaling (AID 588546)
Conditions: HEK293T RXRa-UAS-bla, beta-lactamase ratio, antagonist mode
Source text: NIH Chemical Genomics Center [NCGC] U.S. Environmental Protection Agency [EPA] National Institutes of Environmental Health Sciences [NIEHS] National Toxicology Program [NTP] NCGC Assay Overview The Retinoid X receptor (RXR), a nuclear hormone receptor is expressed in liver, spleen, placenta, epidermis, central nervous system. These receptors are able to form homo and heterodimers with other nuclear receptors and due to this heterodimerizing ability, RXR functions as master regulators producing diverse physiological effects. Three subtypes of RXR exist; alpha, beta and gamma. Retinoid X receptor alpha (RXR-alpha) has potential roles in metabolic signaling pathways, skin alopecia, dermal cysts, cardiac development, insulin sensitization etc. Therefore screening environmental chemicals on RXR-alpha signaling can be used for the studies focused on such therapeutic applications.
NCGC Assay Protocol Summary Using a beta-lactamase reporter-gene under control of Retinoid X receptor--alpha (RXR-alpha) response element, a cell-based assay [GeneBLAzer (RXR-alpha -UAS-bla assay developed by Invitrogen] was used to measure RXR-alpha ligands signaling. GeneBLAzer RXR-alpha -UAS-bla HEK293T cells were used with assay medium containing 2% charcoal-stripped FBS. The assay was performed in clear bottom black Greiner 1536-well plates. Library compounds were measured for their ability to inhibit the reporter gene activity. Compounds were screened in a titration series in 1536-well format. The fluorescence intensity (405 nm excitation, 460/530 nm emission) was measured using an EnVision plate reader. Data was normalized relative to 9-cis-retinoic acid control (500 nM, 100%), and DMSO only wells (basal, 0%). Concentration-response titration points for each compound were fitted to the Hill equation yielding concentrations of half-maximal inhibition (IC50) and maximal response (efficacy) values. qHTS protocol for RXR-alpha beta-lactamase assay in antagonist mode [Step] [Parameter] [Value] [Description] 1. Reagent; 5 uL; 2500 cells/well 2. Incubation; 37 C for 4 hrs 3. Compounds; 23 nL; 0.59 nM to 92 uM 4. Controls (DMSO); 23 nL 5. Agonist (Stimulator); 1uL; 9-cis-retinoic acid at 500 nM and 100 nM final concentrations 6. Incubation; 37 C for 18 hrs 7. Detection reagent; 1 uL of CCF4-dye 8. Incubation; RT for 2 hrs 9. Detection; Fluorescence; Envision plate reader
On the % scale 0 is the no-effect control and ±100 the full control effect.

| Structure (SMILES) | max response | Potency |
| --- | --- | --- |
| C[C@H]1C(=O)O[C@@H]2CCN3CC=C(COC(=O)[C@](C)(O)[C@]1(C)O)[C@H]23 | -1.01% |  |
| CCCCCCCCC(=O)NCc1ccc(O)c(OC)c1 | -5.69% |  |
| Oc1c(Br)cc(Br)cc1Br | -6.81% and -18.8% |  |
| CCNc1nc(Cl)nc(NCC)n1 | 2.68% |  |
| O=C(Nc1ccc(Cl)cc1)Nc1ccc(Cl)c(Cl)c1 |  | 10 µM (active) |
| Oc1ccc(Cl)cc1Cc1cc(Cl)ccc1O |  | 14.1 µM (active) |
| C=CCOC(Cn1ccnc1)c1ccc(Cl)cc1Cl (configuration not stated) | -20.3% and -31.1% |  |
| CNC(=O)Oc1cccc2ccccc12 | 8.76% and -2.97% |  |
| O=C(NC(=O)c1c(F)cccc1F)Nc1cc(Cl)c(OC(F)(F)C(F)C(F)(F)F)cc1Cl (configuration not stated) | -7.55% |  |
| COCC(=O)N(c1c(C)cccc1C)C(C)C(=O)OC (configuration not stated) | -3.83% |  |
| CCC(=O)O[C@H]1CC[C@H]2[C@@H]3CCC4=CC(=O)CC[C@]4(C)[C@H]3CC[C@]12C | -0.425% |  |
| Cc1ccc(N=CN(C)C=Nc2ccc(C)cc2C)c(C)c1 | -33.7% |  |
| COP(=O)(OC)OC=C(Cl)Cl | 5.84% and -9.46% and -14.2% |  |
| O=c1n(Cl)c(=O)n(Cl)c(=O)n1Cl | 2.47% |  |
| COP(=S)(OC)Oc1ccc(Sc2ccc(OP(=S)(OC)OC)cc2)cc1 | -19.4% |  |
| CC[n+]1c(-c2ccccc2)c2cc(N)ccc2c2ccc(N)cc21 |  | 8.91 µM (active) |
| CN(C)C(=S)SSC(=S)N(C)C |  | 44.7 µM (active) |
